KB-V1 cytotox = qHTS assay for MDR1-selective chemotherapeutics: Primary screen using the drug-selected MDR subline cells KB-V1. KB-V1 MDR cells viability, CellTiter-Glo, 72 h. Potency, µM (highest dose often 46.1 µM), actives largely listed as cytotoxic. actives 3.4% (n = 400,000). AID 1347076, 2019; further: on the % scale 0 is the no-effect control and ±100 the full control effect; nearly all actives have a fitted effect of over 60% in size
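Readout: CellTiter-Glo luminescence, 10 min after addition. Cells: KB-V1 MDR subline, 72 h at 37 degrees C with compound. Analysis: corrected, normalized data fitted to concentration-effect curves.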
HT1080-NT tox = qHTS for induction of synthetic lethality in tumor cells producing 2HG: qHTS for the HT-1080-NT fibrosarcoma cell line | HT-1080-NT fibrosarcoma viability, CellTiter-Glo ATP luminescence, 48 h | Potency, µM (series often up to 46.1 µM), for inactives: at the highest dose activity, negative = less viability, most hits filed as cytotoxic | actives 1.6% (n = 360,000) | AID 686970, 2013;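 further: NT is the 2HG producing partner of a matched IDH1 knockdown line; 0% = DMSO-treated cells and -100% = media-only wells without cells; nearly all actives have a fitted effect of over 55% in size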
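Luminescent CellTiter-Glo readout after 48 hours of compound exposure at 37 degrees C defined viability of HT-1080-NT cells. Activity was normalized to DMSO wells and cell-free media wells; concentration-response curves were fitted and assigned curve classes.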
HT1080 IDH1KD tx = qHTS for induction of synthetic lethality in tumor cells producing 2HG: qHTS for the HT-1080-IDH1KD cell line. HT-1080 IDH1 knockdown viability, ATP luminescence, 48 h. Potency, µM (titrated, usually from 46.1 µM), for inactives: at the highest dose activity, negative = toxicity, actives largely listed as cytotoxic. actives 2% (n = 360,000);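 further: 0% = DMSO wells and -100% = cell-free medium wells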
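Using the IDH1-knockdown HT-1080 line run in the same batch and compound series as the NT line, viability after 48 h at 37 °C was determined by CellTiter-Glo luminescence and expressed as % activity.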
KB-3-1 cytotox = qHTS assay for MDR1-selective chemotherapeutics: Primary screen using the parental adenocarcinoma cell KB-3-1. actives 1.4% (n = 400,000). Potency, µM (series often up to 46.1 µM), hits mostly cytotoxic. KB-3-1 viability, CellTiter-Glo ATP luminescence, 72 h; further: on the % scale 0 is the no-effect control and ±100 the full control effect; nearly all actives have a fitted effect of over 60% in size
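Screening of KB-3-1 cells (DMEM, 10% FBS, phenol-red free) ran from lowest to highest compound concentration; after 72 h at 37 °C viability was read luminescently and curves fitted.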
ATXN viability = Viability Counterscreen for Primary qHTS for Inhibitors of ATXN expression; S2 cells (HEK-293 line with an ATXN2-luciferase reporter) viability, CellTiter-Fluor protease fluorescence, 24 h; Potency, µM (top dose mostly 56.7 µM), usual class: cytotoxic; actives 0.49% (n = 400,000); AID 651635, 2014; further: nearly all actives have a fitted effect of over 40% in size
ATXN2 expr inh = Primary qHTS for Inhibitors of ATXN expression. HEK-293 ATXN2-luciferase reporter, luminescence, 24 h. actives 0.72% (n = 360,000). AID 1745845, 2022. Potency, µM (series often up to 57 µM), inactives show at the top dose activity change, negative = inhibition, hits mostly inhibitors; further: on the % scale 0 is the no-effect control and ±100 the full control effect; nearly all actives have a fitted effect of over 55% in size
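ATXN2-luciferase reporter cells (luciferase flanked by upstream and downstream ATXN2 gene portions) were treated 24 h at 37 °C with compounds at up to 57 uM. SteadyGlo luminescence gave expression; GF-AFC fluorescence gave viability.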
The depositor's hits bear a star; i = inactive; ? = inconclusive; / = not tested or not shown; ! = repeats disagree; [ ] = remark or other dose. The list is not random: actives were taken first. Their share in the collection is about 6.2%. The call rests on the fitted dose curve; in most records, active means well fitted curve in the direction sought with a large enough effect; inconclusive means small, poorly fitted or top-dose-only effect, or another doubt; inactive means no such curve, though single readings can be large; an effect the other way counts as inactive or inconclusive. Potency means the concentration at half of the fitted maximal effect.

SMILES	KB-V1 cytotox	HT1080-NT tox	HT1080 IDH1KD tx	KB-3-1 cytotox	ATXN viability	ATXN2 expr inh
COCCOC(=O)C1=C(C)N(c2ccccc2)C(=O)NC1c1cccc([N+](=O)[O-])c1 (centres undefined)	i	3%	-1%	i	i	2%
CCC1=Nc2cc(C(=O)NCc3ccco3)ccc2Sc2ccc(Cl)cc21	1.5µM*	5.2µM*	?	1.5µM*	?	4%
CN(C)C=Nc1ncc2c3ccccc3n(CCN(C)C)c2c1C#N	?	-9%	-10%	?	i	?
CCn1ncc(C2=NOC(C(=O)Nc3cnn(C45CC6CC(CC(C6)C4)C5)c3)C2)c1C (centres undefined)	3.3µM*	?	?	?	?	28µM*
O=C(NCc1cccs1)c1ccc(CSc2nc3ccncc3n2Cc2ccccc2F)cc1	i	/	/	i	i	12%
Cc1noc(C)c1CCC(=O)Nc1c(C(C)C)cccc1C(C)C	15µM*	0%	-1%	i	?	-19%
CC(=O)Nc1ccc(C)cc1-c1nc2ccccc2n(CC(=O)Nc2cc(Cl)ccc2C)c1=O	i	/	/	i	/	/
Nc1nnnn1/N=C/C(Br)=C/c1ccccc1	?	-30%	9.2µM*	?	14µM*	25µM*
CCOc1ccc(C(=O)Nc2cc(C)ccn2)cc1	13µM*	?	12µM*	?	i	?
O=C(Nc1ccc(-c2nc3ccccc3s2)cc1)c1cc(-n2cnnc2)ccc1Cl	i	10µM*	11µM*	?	i	?
COc1ccc2nccc(/C=C/c3ccc(N(C)C)cc3)c2c1	i	/	/	i	/	/
O=C(CC(C(=O)N1CCc2ccccc21)n1ccnc1)N1CCc2ccccc2C1 (centres undefined)	8.2µM*	-1%	?	i	i	-6%
CN(C)S(=O)(=O)c1cccc(C(=O)Nc2ccccc2Cl)c1	16µM*	9%	-15%	i	i	16%
CCCC(O)(c1ccc(Cl)cc1)C(CN1CCOCC1)c1ccc(Cl)cc1 (centres undefined)	16µM*	?	?	?	i	-31%
CC(C)[C@H](NC(=O)OC(C)(C)C)c1nnc(S(=O)(=O)Cc2c(F)cccc2Cl)o1	?	6.3µM*	4µM*	i	/	?
O=C1CCCc2nc(N3CCc4ccccc43)ncc21	i	-1%	8%	i	i	54%
CCC(=O)N1Cc2cc(C(=O)NCC(F)(F)F)nc(-c3cccc(-c4cncnc4)c3)c2[C@@H]1CCO	i	-25%	?	?	i	-7%
CC(C)(C)NCC(=Cc1ccccc1)C(=O)c1ccccc1	?	6.5µM*	5.8µM*	5.2µM*	11µM*	8.4µM*
CCN(CC)S(=O)(=O)c1ccc(C(=O)OCC(=O)N2CCOCC2)cc1	i	-6%	1%	i	i	15%
O=C(Nc1ccc(N2CCN(C(=O)c3ccccc3)CC2)cc1)c1ccc([N+](=O)[O-])o1	?	7.3µM*	?	i	?	/
O=S(=O)(c1ccc(Oc2ccc(Cl)cc2)c(S(=O)(=O)N2CCCCC2)c1)N1CCCCC1	3.3µM*	12%	8%	i	i	2%
Cc1ccc(-n2ncc(C(=O)NCCN3CCN(C)CC3)c2C2CCN(C(=O)OC(C)(C)C)CC2)c(C)c1	?	/	/	i	i	-22%
OC1(c2ccccc2)CCN(Cc2ccccc2)CC1	i	-13%	2%	i	i	-12%
CCCCCCSc1nnc(-c2cnn(-c3ccccc3)c2-n2cccc2)n1C	i	18µM*	?	i	i	-23%
COc1ccc(C(CC(=O)c2ccc(C)cc2)C(C#N)C#N)cc1OC (centres undefined)	?	21µM*	23µM*	?	30µM*	?
SMILES	KB-V1 cytotox	HT1080-NT tox	HT1080 IDH1KD tx	KB-3-1 cytotox	ATXN viability	ATXN2 expr inh
O=c1nccc(NCc2ccco2)[nH]1	i	0%	18%	?	i	-5%
CCn1c(SCC(=O)N2c3ccccc3Sc3ccccc32)nnc1-c1ccco1	i	2%	0%	i	i	-16%
COC(=O)N/N=C/c1cn(CCCOc2ccccc2)c2ccccc12	23µM*	-21%	?	?	i	-36%
CCOc1ccc(-c2nnc3ccc(SCC(=O)NCc4ccco4)nn23)cc1	16µM*	-16%	?	i	i	-8%
CCCCn1c(/C=N/Nc2nc3ccccc3[nH]2)nc2ccccc21	i	?	15µM*	?	?	?
O=C(Cc1cccs1)Nn1c(Cc2cccs2)nc2ccccc2c1=O	21µM*	-1%	-3%	i	i	9%
O=C1NC[C@H](CCCCN2C[C@H](Cc3ccccc3)N(CC3CCCCC3)C(=O)C2=O)N(CC2CCCCC2)C1=O	i	13%	?	i	14µM*	-22%
O=C(NC1CCCC1)C(c1ccncc1)N(Cc1ccco1)C(=O)c1ccc(-c2ccccc2)[nH]1 (centres undefined)	21µM*	?	15µM*	?	i	-3%
COC(=O)N/N=C/c1cn(Cc2c(Cl)cccc2Cl)c2ccccc12	16µM*	-2%	-7%	i	i	-9%
O=c1c2ccccc2nc(-c2cccs2)n1-c1cccc2ccccc12	23µM*	3%	1%	?	?	-10%
CCCn1c(NCc2cc(OC)ccc2OC)nc2ccccc21	4.1µM*	0%	6%	i	i	34%
Nc1nonc1C(=O)NCCNCc1c(OCc2ccccc2F)ccc2ccccc12	i	?	10µM*	?	?	?
Cc1c(C(=O)N2CC3CCC2C3)sc2ncnc(NCCc3ccccn3)c12 (centres undefined)	/	/	/	/	i	/
C=CC[C@H](CC(=O)NCCO)C(=O)NC[C@H](OC(=O)[C@@H](CC=C)Cc1ccc(F)cc1)c1ccccc1	i	4%	-3%	i	i	10%
COc1cc(OC)cc(C(=O)NCC(=O)N2CCCCC2)c1	i	-3%	1%	i	i	-15%
O=C(Cn1cnc2sc(-c3ccccc3)cc2c1=O)NCc1ccco1	?	?	?	18µM*	i	12%
CNC(=O)c1ccc2nc(-c3ccccc3)c(-c3ccccc3)nc2c1	i	/	/	i	/	/
CC(=O)/C(C#N)=C1\NC(=O)C(Cc2cc(Cl)ccc2Cl)S1 (centres undefined)	6.5µM*	23µM*	?	15µM*	?	/
